Screening results (PubChem BioAssay)
PfHsp90 set2 – growth inhibition of PfHsp90-expressing yeast, primary screen, antimalarial PfHsp90 inhibitor project, S. cerevisiae, BacTiter-Glo luminescence, single point, set 2 | BacTiter-Glo ATP, 48 h; yeast lacking PDR1 and PDR3 efflux regulators | inhibition, % at 9.4 µM | hit rate 0.32% among 310,000;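 active = every replicate shows inhibition above about 80%, whatever the replicate mean, limit read from the data; inconclusive = mean inhibition reaches the set limit but some replicate falls short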
Glyco luc inh – increase of ERlucT glycosylation luciferase signal, primary screen, N-linked glycosylation inhibitor project, D54 ERlucT cells, luminescence, set 2 | D54 ERlucT glycosylation luciferase reporter, 24 h; percent of 100 nM tunicamycin response | reporter increase, % at 12.5 µM | hit rate 0.23% among 360,000 | AID 588692, 2011;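 active = mean luciferase reporter signal, scaled so untreated is 0 and the glycosylation-blocking control 100, at or above a set limit in every replicate; inconclusive = mean reaches the limit but not every replicate does; inactive = mean below the limit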;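 also: luciferase carries N-glycosylation sites so blocking glycosylation raises the light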
Wnt act – Wnt/beta-catenin pathway activators, primary screen, cell-based, plate reader, single point; Wnt/beta-catenin reporter cell assay, activator; hit rate 1.2% among 300,000; activation, % at 9.35 µM; in the data active = activation above about 30%, passing the limit was not always enough; inconclusive = no clear call, values can overlap the other calls
Vif inh – HIV Vif self-association inhibitors, primary screen, imaging, HEK293T, single point. inhibition, % at 7.49 µM. hit rate 0.35% among 340,000. HEK293T cells, Vif self-association by quenched fluorescence, 24 h; in the data active = inhibition above about 50%, passing the limit was not always enough; inconclusive = no clear call, values can overlap the other calls; inactive = below about 31%
esBAF inh – Bmi1 luciferase reporter increase in mESCs, primary screen, esBAF inhibitor project, mouse ES cells, Bmi1 luciferase knock-in, single point | AID 602393, 2012 | reporter increase, % at 12.5 µM | 24 h; 100% = twice the neutral-well signal | hit rate 2% among 350,000; in the data active = activation above about 40%; inconclusive = no clear call, values can overlap the other calls;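 also: a rise in the Bmi1 reporter signal indicates esBAF inhibition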
MITF TRPM1 HTS – activators of MITF-driven TRPM1 promoter reporter, primary screen, cell-based, SK-MEL-5, luciferase, single point. SK-MEL-5 TRPM1-promoter luciferase, 24 h; % of positive control, neutral wells = 0. activation, % at 12.5 µM. hit rate 0.75% among 300,000. AID 588334, 2011;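 active = mean activation of at least 80% with every replicate also reaching 80%; inconclusive = mean reaches 80% but some replicate falls short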
Of the large screens only hits and unclear results are named; the others gave an inactive call. Hits are enriched below; roughly 3% of the tested compounds scored in any of these assays.

COc1ccc(C2NN=C(c3ccc(C)cc3)S2)cc1 (stereo not given)	none
COc1ccc(-c2oc(=O)c3cc(OC)c(OC)cc3c2-c2ccc3c(c2)OCO3)cc1	none
Cc1ccccc1C(c1ccccc1Cl)N(C)C (stereo not given)	none (no result: esBAF inh)
Clc1ccc(/C=N/NC(=Nc2ccccc2)c2ccccn2)c(Cl)c1	none (no result: Wnt act)
COc1cccc(N(CC(=O)NCCN2CCOCC2)S(=O)(=O)c2ccccc2)c1	none
O=C(NCc1ccccc1Br)c1cccc2c1C(=O)c1ccc(-c3ccc(OC(F)(F)F)cc3)cc1S2(=O)=O	Glyco luc inh 156.2, Vif inh inconclusive (no result: Wnt act)
CSc1nc2ccc(NC(=O)c3ccc(F)c(F)c3)cc2s1	Wnt act 51 (no result: esBAF inh)
CCc1cc(CNC(=O)C2CCC(=O)N(Cc3ccc(Cl)cc3)C2)on1 (stereo not given)	none
Cc1ccc(S(=O)(=O)N2CCC(c3nc4c(nnn4Cc4ccccc4)c(=O)[nH]3)CC2)cc1	none (no result: esBAF inh)
O=C(CSc1c2c(nc3ccc(Cl)cc13)CCCC2)N1CCN(C(=O)c2ccco2)CC1	Glyco luc inh 41
COc1ccc(C(C)(C)C)cc1NC(=O)Nc1ccc2c(c1)OCO2	PfHsp90 set2 86
c1ccc2cc(OCc3nc4ccccc4[nH]3)ccc2c1	esBAF inh 51 (no result: Wnt act)
Fc1cccc(Cl)c1/C=N/Nc1ccccn1	esBAF inh 56
CCCCOCCCNCc1cccn1CCN1CCOCC1	none
CCN(CC)C(NC(=O)Cc1ccccc1)C(Cl)(Cl)Cl (stereo not given)	Wnt act 40
CC(C)COc1ccc(/C(O)=C2/C(=O)C(=O)N(CCN(C)C)C2c2ccncc2)cc1 (stereo not given)	none (no result: Wnt act, Vif inh, esBAF inh)
Cn1ccc(C(=O)N/N=C/c2cccnc2)n1	none
O=C(NCc1ccc(OC(F)(F)F)cc1)c1cccc2c1C(=O)c1ccc(N3CCCCC3)cc1S2(=O)=O	Vif inh 55.1
Clc1ccc(CSc2ncnc3c2ncn3C2CCCCO2)cc1 (stereo not given)	none
Cc1cccc(-c2nnc(NC(=O)c3cccs3)s2)c1	esBAF inh 46.8
O=C(CSCC(=O)N1CCCCC1)Nc1nc(-c2ccc(Cl)s2)cs1	PfHsp90 set2 108
Fc1cccc(F)c1/C=N/Nc1ccccn1	none (no result: Vif inh, esBAF inh)
Cc1ccccc1OCc1nc2ccccc2[nH]1	none (no result: esBAF inh)
COc1ccc2cc(C3(C)NC(=O)NC3=O)ccc2c1 (stereo not given)	none
C[C@@H]1CN([C@@H](C)CO)C(=O)c2cccc(NC(=O)Nc3ccc4c(c3)OCO4)c2O[C@H]1CN(C)Cc1ccc(Cl)c(Cl)c1	esBAF inh 55.3 (no result: PfHsp90 set2, Glyco luc inh, Wnt act, Vif inh, MITF TRPM1 HTS)
CCc1sc(NC(=O)CN2CCOCC2)nc1-c1ccccc1	none
Nc1ccc(NC(=O)c2cccs2)cc1	none (no result: esBAF inh, MITF TRPM1 HTS)
O=C(/C=C/c1ccc(F)cc1)NC(=S)NNC(=O)c1cnccn1	PfHsp90 set2 108 (no result: esBAF inh, MITF TRPM1 HTS)
CC(=O)Oc1ccc2nc(/C=C/c3ccc(C=O)cc3)oc(=O)c2c1	none
CCN(CC)c1ccc(/C=N/N2CCOCC2)c(O)c1	MITF TRPM1 HTS 109 (no result: Wnt act, esBAF inh)
COc1ccc(C(=O)C(OC(=O)c2ccccc2)c2ccccc2)cc1 (stereo not given)	esBAF inh 84 (no result: MITF TRPM1 HTS)
O=C(Nc1ccc2oc(-c3cccnc3)nc2c1)c1cccnc1	none (no result: PfHsp90 set2, MITF TRPM1 HTS)
Brc1ccc(OCc2nc3ccccc3[nH]2)cc1	Wnt act 36, esBAF inh inconclusive, MITF TRPM1 HTS 100
C/C(=N\Nc1ccc(C(=O)O)cc1)c1ccc2c(c1)Nc1ccccc1S2	esBAF inh 52, MITF TRPM1 HTS 124
N#Cc1ccccc1NC(=S)NC(=O)c1cccs1	esBAF inh 45
Cc1cc(NC(=O)c2ccoc2C)ccc1Br	Wnt act 57, esBAF inh 88, MITF TRPM1 HTS 86
CC1(C(=O)NCC2CCCO2)Oc2cccnc2NC1=O (stereo not given)	none (no result: PfHsp90 set2)
CC(C)N1CC2(CC(c3ccccc3F)=NO2)CN1C(=O)c1ccco1 (stereo not given)	esBAF inh 57 (no result: PfHsp90 set2, MITF TRPM1 HTS)
COC(=O)C1=C(C)N(Cc2cccc(C(F)(F)F)c2)C(=NCc2ccc3c(c2)OCO3)NC1c1ccc(F)cc1 (stereo not given)	none (no result: PfHsp90 set2, Glyco luc inh, Vif inh, esBAF inh, MITF TRPM1 HTS)
CCN1[C@@H]2c3ccc(-c4ccccc4OC)c(=O)n3C[C@H]1[C@H](CO)[C@H]2C(=O)N[C@H](C)c1ccccc1	none (no result: PfHsp90 set2, Glyco luc inh, Wnt act, Vif inh, MITF TRPM1 HTS)
CCCOc1ccc(C(=O)Nc2ccc(C)cc2[N+](=O)[O-])cc1	none (no result: Wnt act)
CC(=O)N1N=C(c2ccc(C)cc2)CC1c1ccco1 (stereo not given)	none
Cc1ccc(NC(=O)NC2CCCCCCC2)cc1	Wnt act 35 (no result: esBAF inh)
O=C(N[C@@H](Cc1ccccc1)C(=O)NC1CCCCCC1)c1ccco1	esBAF inh 45, MITF TRPM1 HTS inconclusive (no result: Wnt act)
CSc1nnc(NC(=O)c2ccco2)s1	none
CN(C)c1ccc(C=c2c3ccccc3n3c2c2c([n+]3C)CCCC2)cc1	Glyco luc inh 70
Cc1ccc2oc(-c3cccc(NC(=O)c4ccc(Br)o4)c3)nc2c1	esBAF inh 65.0 (no result: Wnt act)
O=c1o[nH]c(-c2ccccc2)c1C1=NCCCCC1	none (no result: Wnt act)
CCc1cc2c(=O)[nH]c(N3CCCC3)nc2s1	none (no result: esBAF inh)
O=c1oc(-c2cccs2)nc2sc3c(c12)CCC3	esBAF inh 46 (no result: Wnt act)
O=C1NC2(CCCCC2)C(=O)N1c1ccc(Cl)cc1	none (no result: MITF TRPM1 HTS)
Cc1cc(OCC(=O)Nc2ccc3c(c2)OCCO3)cc(C)c1Cl	none (no result: esBAF inh)
C[C@H]1CCC(=O)N(CCSc2ccc(Br)cc2)CC1	esBAF inh 53.3
COCCCNC(=O)c1ccc(C(=O)NCCCOC)cc1	none (no result: Wnt act)
COc1ccc(C(=O)O/N=C(\N)c2ccc(Br)cc2)cc1	Wnt act 35, esBAF inh 59
O=C1NC(=O)C(=Cc2ccc(Cl)cc2Cl)S1	Wnt act 39 (no result: esBAF inh)
O=C(Nc1cccnc1Cl)c1noc2c1CCc1ccccc1-2	Wnt act 36.8 (no result: esBAF inh)
CC(C)(C)SCCNC(=O)c1ccc(Cl)c([N+](=O)[O-])c1	PfHsp90 set2 102 (no result: esBAF inh)
Cc1[nH]c2ccccc2c1/C=N/Nc1nc(N2CCCCC2)nc(N2CCCCC2)n1	none (no result: esBAF inh)
COc1ccc(CC(=O)Nc2ccc(-c3cn4ccc(C)cc4n3)cc2)cc1	esBAF inh 58 (no result: Wnt act)
CC1(C)CC(NC(=O)c2cc(S(=O)(=O)N3CCCCC3)ccc2Cl)CC(C)(C)N1	none
CCN1CCc2c(sc(NC(=O)c3ccc4ccccc4c3)c2C(N)=O)C1	none
O=C(OCc1ccccc1)C1CCCN1C(=O)c1ccccc1[N+](=O)[O-] (stereo not given)	Vif inh 56 (no result: PfHsp90 set2, Wnt act)
